The panel holds about 83,000 compounds, 20% with a hit somewhere; the sample as a whole holds those more often.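 Cells were grown in 96-well plates and exposed to the test compound at a single concentration for 48 hours; results are reported as percent growth, with values below 10 considered active.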 A number with no mark means an inactive call. The source made the active and inactive calls.

The assay relates to HL-60(TB) leukemia. Description: NCI-60 one-dose screen, 48 h (100 = growth as untreated, 0 = no growth, -100 = all killed). As to conditions: 10 µM unless noted.
Take `COc1ccc2nc(-c3ccc(Cl)cc3)cc(-c3nnc(SC/C(=N\O)c4ccccc4)n3-c3ccccc3)c2c1`: the growth is 55.4%.
For the compound `Nc1nc2ccc3[nH]ncc3c2c2c1CCCC2`, the growth is -23.4% (active).
For `CC(=O)Nc1nonc1-c1nc2ccccc2n1Cc1ccc(C(C)(C)C)cc1`, the growth was 56.8%.
The value for `CCCCCC(=O)Oc1ccc(/C(=C(/C)Cc2ccc(OC)cc2)c2ccc(OCCCN(C)C)cc2)cc1` was 62%.
With `CCC1(/C=N/NC(N)=S)NC(=O)NC1=O` (configuration not stated), the growth was 111%.
Turning to `O=C(CSc1nnc(-c2ccc(Cl)cc2)o1)Nc1ccc(C(=O)/C=C/c2ccccc2)cc1`, the growth was 97.1%.
For the compound `CN(Cc1ccccc1)Cc1ccccc1`, the growth was 93.4%.
Regarding `COc1ccc(/C(C)=N/NS(=O)(=O)c2ccc(C)cc2)cc1OC`, the growth is 97.6%.
To `COc1ncc2cc1NS(=O)(=O)c1cccc(c1)C(=O)NCC1=CC=C(S1)c1ncnc3c1SC2=C3C` belongs -10.8% (active); to `Cc1ccc(F)cc1NC(=O)c1cc(Cl)ccc1Nc1ccccc1`, 51.6%; to `COc1ccncc1C#Cc1cncc(C(=O)Nc2ccc(CN3CCN(C)CC3)c(C(F)(F)F)c2)c1`, 8.01% (active).
To `COC(=O)C1=CCC(n2cnc3c(N)ncnc32)O1` (configuration not stated) belongs 94%.

Source of the values: PubChem BioAssay (NCI).
